# Bioassay records (PubChem)
# Most compounds without a hit are left out; they make up all but 18% or so of the library.
# DT40 TDP1 no CPT: qHTS for Inhibitors of human tyrosyl-DNA phosphodiesterase 1 (TDP1): qHTS in cells in absence of CPT; DT40 Tdp1-/- hTDP1 cells, no CPT, ATP luminescence, 48 h; Potency, µM (highest dose often 46.2 µM), for inactives: top-dose activity change, negative = growth inhibition, usual class: inhibitors; 420,000 tested, 15% active; also: potency is read from the fitted curve at half-maximal effect; nearly all actives have a fitted effect of over 55% in size
#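 Growth of hTDP1-complemented DT40 Tdp1-knockout cells is measured by ATP luminescence after at least 48 hr compound exposure at 37 °C, with DMSO substituting for the 20 nM CPT used in the parallel screen.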
# DT40 TDP1 CPT: qHTS for Inhibitors of human tyrosyl-DNA phosphodiesterase 1 (TDP1): qHTS in cells in presence of CPT. chicken DT40 Tdp1-/-;hTDP1 cells + 20 nM CPT, ATP luminescence, 48 h. Potency, µM (doses to about 46.2 µM), without a hit: at the highest dose activity change, negative = growth inhibition, hits mostly inhibitors. 420,000 tested, 12% active. AID 686979, 2013; also: potency is read from the fitted curve at half-maximal effect; nearly all actives have a fitted effect of over 55% in size
#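 Cell growth measured by CellTiter-Glo luminescence after a minimum 48 h, 37 C compound exposure with 20 nM CPT in Tdp1-knockout DT40 cells stably expressing hTDP1, seeded 400/well; qHTS titration format.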
# TDP1 inh: qHTS Assay for Inhibitors of Tyrosyl-DNA Phosphodiesterase (TDP1). Tyrosyl-DNA phosphodiesterase 1 (Homo sapiens), Q9NUW8. Potency, µM (titrated, usually from 130 µM), for inactives: top-dose activity change, negative = inhibition, hits mostly inhibitors. recombinant TDP1, AlphaScreen DNA substrate cleavage. 350,000 tested, 0.28% active; also: potency is read from the fitted curve at half-maximal effect; nearly all actives have a fitted effect of over 40% in size
#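 E. coli-derived human Tdp1, 1 nM final. Cpd preinc 15 min RT; substrate 15 nM final, 5 min RT; AS bead mix 10 ug/ml final, 10 min RT. Signal loss = tyrosine-FITC cleavage. No-enzyme wells = max signal.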
# IL1B secr inh: qHTS for Inhibitors of Inflammasome Signaling: IL-1-beta AlphaLISA Primary Screen; THP-1 LPS/ATP IL-1B secretion, AlphaLISA, 16 h; stronger effect = lower value; activity change, % at 57.5 µM; 360,000 tested, 4.7% active; AID 743279, 2014; in the data active = activity change below about -50%; inconclusive = mostly about -30% to -49%
#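 Secreted IL-1B measured by AlphaLISA bead assay after 16 h compound exposure of THP-1 cells; compounds (final up to 57.5 uM) added 1 h before LPS (250 ng/mL) and ATP (1.25 mM) stimulation; lower signal means less secretion.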
# CtBP-E1A inh: qHTS Assay for Inhibitors of the CtBP/E1A Interaction. CtBP / adenovirus E1A interaction (AlphaScreen). AlphaScreen GST-E1A/His-CtBP binding, 1536-well; stronger effect = lower value. activity change, % (no concentration beside the values). 340,000 tested, 0.49% active; in the data active = activity change below about -65%; inconclusive = mostly about -30% to -63%
#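 GST-E1A and His-tagged CtBP (125 nM each as 5X stock) were preincubated with pin-transferred compound for 2 h at 37 °C in the dark, then glutathione donor and nickel acceptor beads were added for 1 h before AlphaScreen reading.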
# Six1-Eya2 blk: qHTS Assay for Inhibitors of the Six1/Eya2 Interaction; Homeobox protein SIX1 (Homo sapiens) + Protein phosphatase EYA2 (Homo sapiens), …; AlphaScreen GST-Six1/His-Eya2 binding, biochemical; stronger effect = lower value; AID 651725, 2012; activity change, % (test concentration not listed); 360,000 tested, 0.56% active; in the data active = activity change below about -65%; inconclusive = mostly about -30% to -63%
# Target sequence (O00167 whole entry, looked up): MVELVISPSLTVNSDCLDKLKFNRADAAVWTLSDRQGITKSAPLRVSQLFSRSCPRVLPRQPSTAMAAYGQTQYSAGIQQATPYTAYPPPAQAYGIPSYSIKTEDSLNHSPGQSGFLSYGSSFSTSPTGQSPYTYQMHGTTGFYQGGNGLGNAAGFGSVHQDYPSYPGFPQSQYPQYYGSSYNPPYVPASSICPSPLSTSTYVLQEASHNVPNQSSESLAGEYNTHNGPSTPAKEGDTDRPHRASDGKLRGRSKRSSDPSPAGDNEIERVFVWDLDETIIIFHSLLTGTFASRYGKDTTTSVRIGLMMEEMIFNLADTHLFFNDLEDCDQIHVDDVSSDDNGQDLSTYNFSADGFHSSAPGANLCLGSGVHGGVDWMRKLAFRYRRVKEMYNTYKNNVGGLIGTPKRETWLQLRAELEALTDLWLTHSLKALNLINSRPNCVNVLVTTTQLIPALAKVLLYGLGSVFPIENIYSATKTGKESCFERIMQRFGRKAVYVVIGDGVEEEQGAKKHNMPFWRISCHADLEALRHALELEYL
# Target sequence (Q15475 whole entry, looked up): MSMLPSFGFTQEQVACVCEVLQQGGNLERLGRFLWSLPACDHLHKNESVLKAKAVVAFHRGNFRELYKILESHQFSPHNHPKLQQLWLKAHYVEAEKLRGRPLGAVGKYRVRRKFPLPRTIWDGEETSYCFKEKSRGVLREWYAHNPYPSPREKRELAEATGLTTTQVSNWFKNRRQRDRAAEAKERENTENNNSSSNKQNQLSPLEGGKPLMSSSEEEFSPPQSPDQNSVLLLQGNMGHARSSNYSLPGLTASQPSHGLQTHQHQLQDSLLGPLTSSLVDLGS
#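 AlphaScreen luminescence read after one hour at 37 °C in darkness. Pin-transferred compounds met GST-Six1 and His-Eya2 protein (5X stock 250 nM/500 nM) plus glutathione donor and Ni-chelate acceptor beads (5X, 50 ug/mL).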
# An asterisk follows results filed as active; ? = inconclusive; / = no result shown. Unless noted, calls follow the shape of the dose curve; as a rule, active = well fitted curve in the direction sought with a large enough effect; inconclusive = small, poorly fitted or top-dose-only effect, or another doubt; inactive = no such curve, though single readings can be large; an effect the other way counts as inactive or inconclusive. % is scaled to controls: 0 for no effect and ±100 for the full control effect.
SMILES,DT40 TDP1 no CPT,DT40 TDP1 CPT,TDP1 inh,IL1B secr inh,CtBP-E1A inh,Six1-Eya2 blk
COc1ccccc1CN(C)CC(=O)Nc1cccc(S(=O)(=O)N2CCCC2)c1,23µM*,?,2%,-16,5,-4
CCN(CC)S(=O)(=O)c1cc(NC(=O)C(C)N2CCN(Cc3ccc4c(c3)OCO4)CC2)ccc1C (stereo not drawn),5.2µM*,7.3µM*,7%,-8,19,-5
O=C(/C=C(\c1ccc(Cl)cc1)n1cncn1)c1ccc(Cl)cc1,16µM*,?,-7%,-57*,8,0
CCOC(=O)C1(CCOc2ccccc2)CCN(Cc2cccn2-c2ncccn2)CC1,?,?,/,-27,0,-11
Cc1ccc(C2=NN(C(=O)c3ccccc3F)C(c3ccccc3F)C2)cc1 (stereo not drawn),21µM*,21µM*,/,-16,3,-10
CCC1(c2ccccc2)ON(c2c(Br)cccc2Br)C1=O (stereo not drawn),16µM*,18µM*,-8%,-97*,0,5
N#CC1=C(N)NC(=S)C(C(N)=O)C1c1ccccc1F (stereo not drawn),?,?,3%,?,-1,-8
COCCCN1C(=O)C(=O)/C(=C(/O)c2ccc(S(=O)(=O)N3CCOCC3)cc2)C1c1ccc(C)cc1 (stereo not drawn),-3%,1%,6%,-2,12,-9
CCOc1ccc(N(CC(=O)NCc2ccccc2)S(C)(=O)=O)cc1,-5%,-3%,2%,0,14,1
N#C/C(=C\C=C\c1ccccc1)C(=O)Nc1ccccc1,-4%,-6%,5%,37,4,5
O=C(NC1CCCCC1)C1Cc2ccccc2CN1S(=O)(=O)c1ccc(F)cc1 (stereo not drawn),?,-7%,-2%,1,19,0
OCCN1CCN(c2ncnc3scc(-c4ccc(F)cc4)c23)CC1,4%,-7%,1%,?,-7,6
Cc1cccc(N2CCN(C(=O)c3cccn4c(=O)c5cc(Cl)ccc5nc34)CC2C)c1 (stereo not drawn),?,18µM*,6%,/,/,/
CCCCNc1cc(N2CCN(C3CCCCC3)CC2)c2noc3c2c1C(=O)c1ccccc1-3,5.2µM*,5.2µM*,9%,/,/,/
O=C(NC(NC(=S)Nc1c(Cl)cc(Cl)cc1Cl)C(Cl)(Cl)Cl)OCc1ccccc1 (stereo not drawn),16µM*,?,-1%,-58*,-10,4
CCOC(=O)C(=CNc1ccccc1Cl)C(=O)OCC,?,-18%,/,-27,/,11
O=C(COC(=O)c1ccccc1C(=O)c1ccc(Cl)cc1)NCC1CCCO1 (stereo not drawn),-11%,3%,5%,?,-6,-1
Cc1cc(C)c(C(N)=O)c(SCC(=O)c2cc(C)n(-c3cc(C)on3)c2C)n1,0.52µM*,1.2µM*,-1%,23,-4,0
Clc1cccc2sc(N3CCN(c4ccccc4)CC3)nc12,21µM*,23µM*,3%,37,13,-2
Cc1ccccc1OCCC(=O)OCC(=O)N1CCN(S(=O)(=O)c2ccc(Cl)cc2)CC1,-26%,-12%,/,12,0,-6
c1cc2nc(C34CC5CC(CC(C5)C3)C4)[nH]c2cn1,-15%,?,3%,0,6,-2
O=c1cc(-c2c(O)c3ccccc3n(Cc3ccccc3)c2=O)[nH][nH]1,5%,0%,5%,0,-25,-22
Cc1ccc(-c2nc(SCC(=O)NCc3ccco3)c3c(=O)n(C)c(=O)n(C)c3n2)cc1,-7%,-7%,-3%,/,/,/
CCC(c1nnnn1C(C)(C)CC)N(CCCO)Cc1cc2cc(C)cc(C)c2[nH]c1=O (stereo not drawn),21µM*,?,1%,?,0,-1
CC1=C(C(=O)N(C)C)CC(CC(=O)NC2CCCC2)C(=O)N1CCCN1CCCC1=O (stereo not drawn),9%,-1%,/,8,1,8
SMILES,DT40 TDP1 no CPT,DT40 TDP1 CPT,TDP1 inh,IL1B secr inh,CtBP-E1A inh,Six1-Eya2 blk
Cc1cccc(NC(=O)CSc2cccc3cccnc23)c1,?,?,4%,47,/,-81*
CN(CCc1cn[nH]c1)Cc1nc(Cc2ccccc2)no1,9%,14%,-3%,-54*,4,2
CCN1CCN(c2cc(C)c3cc(NC(=O)c4cccc(C(F)(F)F)c4)ccc3n2)CC1,13µM*,10µM*,9%,/,/,/
Cc1onc(-c2ccccc2)c1C(=O)Nc1ccc(NC(=O)c2c(-c3ccccc3)noc2C)cc1,-19%,-2%,/,4,/,2
O=C(Nc1ccc(Cc2ccncc2)cc1)c1ccc(S(=O)(=O)N2CCCC2)cc1,10µM*,13µM*,3%,-96*,2,2
O=C(NCc1cccnc1)c1ccc(CS(=O)(=O)c2ccc(Cl)cc2)o1,?,-29%,/,6,6,-1
COc1ccc(-c2nc(C#N)c(NCCCN(C)C)o2)cc1OC,-5%,-18%,0%,-3,9,-9
CCc1nc(N(CC)CC)c2oc3ccccc3c2n1,-24%,-28%,0%,18,15,14
C#CCn1c(=O)n(-c2cccc(Cl)c2C)c(=O)c2c3c(sc21)CN(C(C)=O)CC3,-30%,-16%,-2%,/,/,/
COc1cc(NC(=O)c2ccc(-c3nc(CSc4ccccc4)c(C)o3)cc2)cc(OC)c1,15µM*,18µM*,0%,/,/,/
COc1ccccc1Nc1nc(Cl)c(C=O)s1,?,?,-3%,-53*,0,-6
Cn1c2ccccc2c2n[nH]c(=S)nc21,?,14%,/,14,-79*,-83*
Cc1ccc(NC2CCCN(C(=O)c3cc(C(C)C)nn3C)C2)cc1C (stereo not drawn),-14%,-15%,/,28,-6,-4
CCCCSCCCNC(=O)c1ccc(CS(=O)(=O)c2ccc(OC)cc2)o1,?,18µM*,/,-3,0,-6
O=C(c1ccc(Cl)c(S(=O)(=O)N2CCOCC2)c1)N1CCN(c2ccccc2F)CC1,?,?,3%,-5,10,-2
COc1cccc(-c2cnc3c(NC=O)cc(-c4cccc(C(=O)N(C)C)c4)cn23)c1,?,?,/,148,?,-29
CC(C)OCCCNC(=O)c1cc(-c2cccs2)nc2ccccc12,?,16µM*,/,25,1,-5
